Bioassay records: PubChem BioAssay, several laboratories
LGR2 antag = Drosophila LGR2 receptor signaling inhibition; inhibition, % at 9.99 µM; HEK293 LGR2, CRE-luciferase, bursicon-stimulated, 4 h; AID 720647; 380,000 compounds, 0.35% hits;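 active = drop in luminescence signal, shown as inhibition above about 50% in the replicate tests, limit read from the data, passing the limit was not always enough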;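 note: agonist challenge used bursicon conditioned medium at about half maximal strength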
CF NFkB block = cystic fibrosis NF-kB activation inhibition; inhibition, % at 5 µM; 360,000 compounds, 0.86% hits; KKLEB NF-kB-GFP reporter, PAF-induced, GFP fluorescence overnight; AID 588850;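 active = at least 50% inhibition at 5 µM, scaled per plate between neutral and stimulator controls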;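 note: PAF is a Pseudomonas aeruginosa culture filtrate used as stimulus; plate controls were PAF-stimulated DMSO wells for no effect and unstimulated DMSO wells for full effect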
TROY signal inh = blocks TROY-dependent signaling in reporter cells; AID 1347056; Q293 LMP1-TROYcd NF-kB luciferase reporter, 4 h; 360,000 compounds, 0.98% hits; inhibition, % at 10 µM;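 active = compounds whose plate-normalised and pattern-corrected inhibition of the luciferase reporter signal at the single screening dose is 50% or more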
EWS-Fli block = EWS/Fli transcriptional activity inhibition | inhibition, % at 12.6 µM | 350,000 compounds, 0.67% hits | A673 NR0B1-luciferase reporter, viability-normalised;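 active = mean inhibition of at least 50% after viability correction, with every replicate also passing that limit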;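 note: firefly luciferase signal divided by Alamar Blue viability fluorescence both relative to DMSO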
KKLEB tox = counter-screen for CF NF-kB inhibitors: cytotoxicity; KKLEB CF airway cells viability, ATPlite luminescence, overnight; stronger effect = lower value; cells stimulated with P. aeruginosa culture filtrate; activity change (cytotoxicity), % at 5 µM; 360,000 compounds, 0.36% hits; AID 602141;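 active = corrected activity change at or below -50% at 5 µM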
TWEAK-Fn14 inh = TWEAK-Fn14 signaling inhibition | TWEAK-stimulated Fn14 reporter cells, luciferase luminescence, 8 h | inhibition, % at 10 µM | 360,000 compounds, 2% hits | AID 1159606; in the data active = inhibition above about 50%
An asterisk follows results filed as active. The list is not random: actives were taken first. Their share in the collection is about 2.6%.

What do the screens show for `O=C(C[C@@H]1C[C@@H]2c3cc(NS(=O)(=O)c4ccccc4)ccc3O[C@@H]2[C@H](CO)O1)NCC1CC1`?
LGR2 antag: 14.8; EWS-Fli block: -5.9

How did C[C@@H]1CCCCO[C@H](CN(C)CC2CCCCC2)[C@@H](C)CN([C@H](C)CO)C(=O)c2cc(NS(=O)(=O)c3ccc(Cl)cc3)ccc2O1 do in these assays?
LGR2 antag: 2.6; EWS-Fli block: -3.7

How did Cc1ccc2[nH]cc(/C=C/c3cc[n+](C)cc3)c2c1 do in these assays?
LGR2 antag: 16.1; CF NFkB block: -88.6; TROY signal inh: 7.0; EWS-Fli block: 59.9*; KKLEB tox: -5.0; TWEAK-Fn14 inh: 3.9

What do the screens show for `COc1ccccc1NC(=O)N(C)C[C@H]1OCc2ccccc2-c2c(n(C)c3ccccc23)C(=O)N([C@H](C)CO)C[C@@H]1C`?
LGR2 antag: 13.0; EWS-Fli block: -3.5

What do the screens show for `O=C(c1ccccc1)N1CCSc2sccc2C1=O`?
LGR2 antag: 97.7*; CF NFkB block: 22.3; TROY signal inh: -39.9; EWS-Fli block: 67.2*; KKLEB tox: -11.5; TWEAK-Fn14 inh: -3.6

What do the screens show for `COc1ccc(-c2[nH]nc3nc(N4CCN(C(=O)c5ccoc5)CC4)cc(C(F)(F)F)c23)cc1`?
LGR2 antag: -6.6; CF NFkB block: 7.7; TROY signal inh: 33.5; EWS-Fli block: 55.1*; KKLEB tox: -11.6; TWEAK-Fn14 inh: 37.9

What do the screens show for `CC(CC(=O)N1CCN(c2cccc(Cl)c2)CC1)S(=O)(=O)c1ccc2c(c1)NC(=O)CO2` (stereo not given)?
LGR2 antag: 19.6; CF NFkB block: -2.9; TROY signal inh: 47.4; KKLEB tox: -1.3; TWEAK-Fn14 inh: 58.6*

How did O=c1c(O)c(-c2ccc(O)c(O)c2)oc2cc(O)cc(O)c12 do in these assays?
CF NFkB block: 26.4; TROY signal inh: 31.7; EWS-Fli block: 23.3; KKLEB tox: 1.3; TWEAK-Fn14 inh: 68.1*

What do the screens show for `CN(C)/C(=N\S(=O)(=O)c1ccccc1)c1ccc(F)cc1`?
LGR2 antag: 18.2; CF NFkB block: 12.1; TROY signal inh: -17.1; EWS-Fli block: 3.7; KKLEB tox: 12.2; TWEAK-Fn14 inh: 51.5*

What do the screens show for `Cc1ccc(C(=O)CSc2nnc3c4ccccc4nc(Cc4ccccc4)n23)cc1`?
LGR2 antag: 7.7; CF NFkB block: 8.0; TROY signal inh: 64.9*; EWS-Fli block: -0.9; KKLEB tox: -2.1; TWEAK-Fn14 inh: 25.9

What do the screens show for `CCOc1ccc(/C=C2\SC(=S)N(CCC(=O)N(CCO)c3ccccc3)C2=O)cc1`?
LGR2 antag: 4.0; CF NFkB block: 5.8; TROY signal inh: -5.9; EWS-Fli block: 33.3; KKLEB tox: -0.9; TWEAK-Fn14 inh: 21.6

How did Cc1ccc(-c2ccc3c(c2)O[C@@H](CN(C)Cc2ccc(C(=O)O)cc2)[C@H](C)CN([C@@H](C)CO)S3(=O)=O)cc1 do in these assays?
LGR2 antag: 0.3; EWS-Fli block: 2.0

Results for COCC(=O)Nc1ccc2c(c1)[C@H]1C[C@@H](CC(=O)N[C@H](C)c3ccccc3)O[C@@H](CO)[C@H]1O2 ?
LGR2 antag: -13.8; EWS-Fli block: -3.7

What do the screens show for `CO[C@@H]1CN(C)C(=O)c2cc(NC(=O)C3CCCCC3)ccc2OC[C@@H](C)N(C)C[C@@H]1C`?
LGR2 antag: 3.5; EWS-Fli block: -15.3

What do the screens show for `O=C(C=Cc1ccccc1)c1c[nH]c2ccccc2c1=O`?
LGR2 antag: 31.1; CF NFkB block: 39.5; TROY signal inh: 3.3; EWS-Fli block: -24.1; KKLEB tox: -18.2; TWEAK-Fn14 inh: 78.0*

Results for CCN1CCN(CC(=O)Nc2nc3ccc(OC)cc3s2)CC1 ?
CF NFkB block: 7.7; TROY signal inh: -16.2; KKLEB tox: -6.0; TWEAK-Fn14 inh: 16.8

Results for C=CCN=c1scc(-c2ccc3c(c2)NC(=O)CO3)n1/N=C(\C)c1ccccn1 ?
LGR2 antag: 19.6; CF NFkB block: -33.9; TROY signal inh: 43.4; EWS-Fli block: 44.0; KKLEB tox: 6.5; TWEAK-Fn14 inh: 66.4*

How did CCN(CC)C(=O)COc1ccc(-c2nnc(N3CCCCC3)c3ccccc23)cc1 do in these assays?
CF NFkB block: -11.3; TROY signal inh: 14.1; KKLEB tox: -1.1; TWEAK-Fn14 inh: -10.1

How did COc1cccc(-c2ccc3n(c2=O)C[C@@H]2N[C@H]3[C@H](C(=O)N3CCCCC3)[C@H]2CO)c1 do in these assays?
LGR2 antag: 5.8; EWS-Fli block: -4.2
